Measured values reported in PubChem BioAssay (NCATS).
Several values for one entry are separate records, joined by “and”; a condition that tells them apart may be missing. Equal values may be shown once. Results filed as inconclusive are left out. The source holds several records for some structures; these can differ, active in one and inactive in another. Activity calls are given as the source filed them. Unless noted, the call rests on the fitted dose curve; in most records, active means well fitted curve in the direction sought with a large enough effect; inconclusive means small, poorly fitted or top-dose-only effect, or another doubt; inactive means no such curve, though single readings can be large; an effect the other way counts as inactive or inconclusive.

Key:
[1] = molecular target: Voltage-gated inwardly rectifying potassium channel KCNH2 (Homo sapiens) (UniProt Q12809); assay: qHTS Assay for Small Molecule Inhibitors of the Human hERG Channel Activity (AID 588834);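 further: lower thallium flux fluorescence means stronger hERG block; nearly all actives have a fitted effect of over 50% in size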; further: potency means the concentration at half of the fitted maximal effect
How it was run: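 Blockade is seen as reduced FluxOR thallium-flux fluorescence in U2OS cells expressing hERG from a BacMam construct, in Opti-MEM with 2% FCS. Concentration-response data fitted to the Hill equation for AC50.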

[2] = molecular target: Luciferin 4-monooxygenase (Photinus pyralis) (UniProt P08659); assay: Biochemical firefly luciferase enzyme assay for NPC (AID 624030); further: nearly all actives have a fitted effect of over 70% in size; further: potency means the concentration at half of the fitted maximal effect
How it was run: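 Direct inhibition of firefly luciferase enzyme (10 nM final, 50 mM Tris Acetate) assessed by luminescence within 5 minutes. Percent activity scaled between DMSO and PTC124 positive control, with concentration-effect curves classified by fit quality and response.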

[3] = S16 Schwann cell viability assay (CellTiter-Glo assay) (AID 624031);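 further: native untransfected S16 rat Schwann cells; cellular ATP luminescence as a viability measure; nearly all actives have a fitted effect of over 70% in size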
How it was run: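 Following overnight culture in 10% FBS DMEM, parental S16 rat Schwann cells are dosed for 24 h at 37 °C. Viability is read as CellTiter-Glo luminescence and expressed as % activity relative to DMSO (0%) and no-cell wells.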

[4] = S16 Schwann cell PMP22 intronic element firefly luciferase assay (AID 624032); further: nearly all actives have a fitted effect of over 30% in size
How it was run: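 Luciferase reporter of PMP22 intronic-element expression in stably transfected S16 rat Schwann cells, read by ONE-Glo luminescence after 24 h compound exposure at 37 C. Activity scaled between DMSO (0%) and positive-control PTC124; concentration-effect curves quality-classified.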

[5] = qHTS of Trypanosoma Brucei Inhibitors: LOPAC Validation (AID 624147)
How it was run: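 Glycolytic pyruvate kinase of T. brucei was incubated with substrate, test compound and 130 uM ADP for 45 minutes at room temperature. Luminescent Kinase-Glo Plus signal was measured after 10 minutes.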

[6] = molecular target: Glucagon-like peptide 1 receptor (Homo sapiens) (UniProt P43220); assay: qHTS of GLP-1 Receptor Agonists: LOPAC Validation (AID 624148);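 further: luminescence from a luciferase reporter switched on by cAMP; higher luminescence signal means agonism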
How it was run: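 Agonism scored as increased luciferase luminescence driven by cAMP in HEK293 clones carrying GLP-1R. Cells settled 12 hours, received compound for 4-6 hr at 37 deg C, 5% CO2, and were read after 12 min detection reagent at RT.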

[7] = qHTS of Nrf2 Activators: LOPAC Validation (AID 624149)
How it was run: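 AREc32 cells carrying an ARE-driven firefly luciferase were grown overnight in OPTI-MEM with 5% FBS, then exposed to compounds for 24 hr at 37 deg C. Luciferase signal was read after 30 min with Steady-Glo at RT.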

[8] = Cytotoxicity counterscreen for NFkB agonists and antagonists (AID 624476)
[9] = qHTS Assay for Identification of Small Molecule Agonists for NFkB Signaling Pathway. (AID 624478)
How it was run: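 NFkB-bla ME-180 cells (beta-lactamase reporter under NFkB response element) were plated overnight, treated with compound plus TNF alpha at 10 pM final (its EC50) for 5 hrs at 37 C, then loaded with LiveBLAzer substrate for 2 hrs.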

[10] = qHTS Assay for Identification of Small Molecule Antagonists for NFkB Signaling Pathway. (AID 624479; calls by dose curve;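 further: pathway stimulated with TNF alpha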)
[11] = Cell Proliferation Assay against the TMD8 Cell Line (AID 651645); details: TMD8 DLBCL cell line proliferation/viability; at 46.1 µM (top of the series) unless noted;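 further: cells exposed to compound for 48 h before reading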
How it was run: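 Cell viability of the ABC DLBCL line TMD8 is measured by CellTiter-Glo luminescence following a 48-hour incubation with compound. Percent activity uses DMSO as 100% and 9.2 uM bortezomib (final) as 0%.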

[12] = Cell Proliferation Assay against the HBL1 Cell Line (AID 651646); details: HBL1 DLBCL cells; at 46.1 µM (top of the series) unless noted;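 further: cells exposed to compound for 48 h before reading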
How it was run: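 Luminescent ATP read-out (CellTiter-Glo) after 48 h compound exposure of HBL1 cells at 37 °C; percent activity was scaled between DMSO as 100% and 9.2 uM bortezomib (final) as 0%.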

[13] = molecular target: Glutaminase kidney isoform, mitochondrial (Homo sapiens) (UniProt O94925); assay: qHTS for Inhibitors of Glutaminase (GLS): LOPAC Validation (AID 624146);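 further: glutamate product detected by oxidase and peroxidase coupled Amplex red fluorescence gain; nearly all actives have a fitted effect of over 60% in size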
How it was run: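 Coupled fluorescence readout: glutamate oxidase/HRP/Amplex Red detect glutamate formed by hKGA from L-glutamine (1 mM solution added). Buffer 45 mM KH2PO4 pH 8.2, 0.02% Tween-20; reads at t0 and 30 min RT.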

[14] = HTS Assay for Allosteric Antagonists of the Human D2 Dopamine Receptor: Hit Validation in HTRF (AID 624455); further: potency means the concentration at half of the fitted maximal effect;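 further: stable D1 dopamine receptor cell line scored for blocking the D1 response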
How it was run: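 Hits were examined in an HTRF assay using cells stably expressing the D1 dopamine receptor, scoring inhibition of the D1-mediated response. The preceding primary screen tracked calcium flux after an EC80 dopamine addition in force-coupled, inducible Hek293 Trex D2 cells.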

[15] = S16 Schwann cell PMP22 intronic element beta-lactamase assay (AID 624044; calls by dose curve; further: nearly all actives have a fitted effect of over 15% in size; further: potency means the concentration at half of the fitted maximal effect)
How it was run: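 Rat S16 Schwann cells with beta-Lac driven by a PMP22 intronic element, compound-treated 24 h at 37 °C. LiveBLAzer FRET B/G read: 460 nm normalized to potassium clavulanate vs DMSO; 535 nm FRET as viability; concentration-effect curves classified.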

Sequence of Luciferin 4-monooxygenase (Photinus pyralis) (P08659 whole entry, looked up): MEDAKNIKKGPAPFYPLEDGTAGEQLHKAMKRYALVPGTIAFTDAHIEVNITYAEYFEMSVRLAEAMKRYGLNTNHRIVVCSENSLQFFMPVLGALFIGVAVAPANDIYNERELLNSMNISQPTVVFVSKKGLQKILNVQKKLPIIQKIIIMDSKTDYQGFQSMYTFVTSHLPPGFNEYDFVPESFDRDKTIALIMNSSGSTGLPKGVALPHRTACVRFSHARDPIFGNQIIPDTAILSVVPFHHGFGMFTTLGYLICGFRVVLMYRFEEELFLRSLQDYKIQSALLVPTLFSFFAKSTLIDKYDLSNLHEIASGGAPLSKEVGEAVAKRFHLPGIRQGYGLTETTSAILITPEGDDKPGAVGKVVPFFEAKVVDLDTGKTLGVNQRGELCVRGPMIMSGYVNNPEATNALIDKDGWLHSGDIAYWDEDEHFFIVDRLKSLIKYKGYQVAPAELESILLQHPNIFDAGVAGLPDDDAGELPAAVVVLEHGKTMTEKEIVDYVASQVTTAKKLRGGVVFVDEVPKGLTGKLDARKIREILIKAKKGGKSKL
Sequence of Voltage-gated inwardly rectifying potassium channel KCNH2 (Homo sapiens) (Q12809 whole entry, looked up): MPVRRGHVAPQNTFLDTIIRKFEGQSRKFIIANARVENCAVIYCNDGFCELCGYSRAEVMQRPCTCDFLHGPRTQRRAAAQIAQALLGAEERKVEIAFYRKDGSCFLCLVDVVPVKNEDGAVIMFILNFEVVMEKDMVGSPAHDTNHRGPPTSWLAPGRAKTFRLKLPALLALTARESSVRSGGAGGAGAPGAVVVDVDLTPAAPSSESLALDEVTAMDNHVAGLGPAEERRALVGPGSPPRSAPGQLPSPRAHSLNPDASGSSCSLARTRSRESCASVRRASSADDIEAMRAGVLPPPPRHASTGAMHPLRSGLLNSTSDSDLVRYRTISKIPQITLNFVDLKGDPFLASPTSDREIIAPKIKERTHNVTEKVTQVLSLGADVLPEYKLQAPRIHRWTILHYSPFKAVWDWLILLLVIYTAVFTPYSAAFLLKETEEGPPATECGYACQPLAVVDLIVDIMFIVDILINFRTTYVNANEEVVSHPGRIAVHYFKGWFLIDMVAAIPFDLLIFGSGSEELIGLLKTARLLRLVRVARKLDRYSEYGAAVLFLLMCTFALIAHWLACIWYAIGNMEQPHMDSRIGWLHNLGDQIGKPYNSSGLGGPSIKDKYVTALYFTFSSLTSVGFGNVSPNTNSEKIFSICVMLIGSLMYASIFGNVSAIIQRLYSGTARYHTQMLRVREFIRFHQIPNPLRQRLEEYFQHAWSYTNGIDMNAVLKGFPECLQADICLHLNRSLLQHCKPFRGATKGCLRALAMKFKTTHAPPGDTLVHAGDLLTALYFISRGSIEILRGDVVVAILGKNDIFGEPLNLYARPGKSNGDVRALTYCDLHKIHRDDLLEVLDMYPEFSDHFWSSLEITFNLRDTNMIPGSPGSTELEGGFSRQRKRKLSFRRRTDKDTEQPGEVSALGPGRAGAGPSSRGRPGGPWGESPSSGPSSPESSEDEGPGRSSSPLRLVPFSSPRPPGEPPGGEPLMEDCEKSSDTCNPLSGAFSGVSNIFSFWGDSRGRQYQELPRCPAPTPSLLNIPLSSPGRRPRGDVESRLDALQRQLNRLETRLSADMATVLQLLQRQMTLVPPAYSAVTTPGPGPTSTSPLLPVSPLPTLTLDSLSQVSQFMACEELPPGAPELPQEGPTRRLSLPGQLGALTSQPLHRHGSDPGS
Sequence of Glutaminase kidney isoform, mitochondrial (Homo sapiens) (O94925 whole entry, looked up, canonical isoform): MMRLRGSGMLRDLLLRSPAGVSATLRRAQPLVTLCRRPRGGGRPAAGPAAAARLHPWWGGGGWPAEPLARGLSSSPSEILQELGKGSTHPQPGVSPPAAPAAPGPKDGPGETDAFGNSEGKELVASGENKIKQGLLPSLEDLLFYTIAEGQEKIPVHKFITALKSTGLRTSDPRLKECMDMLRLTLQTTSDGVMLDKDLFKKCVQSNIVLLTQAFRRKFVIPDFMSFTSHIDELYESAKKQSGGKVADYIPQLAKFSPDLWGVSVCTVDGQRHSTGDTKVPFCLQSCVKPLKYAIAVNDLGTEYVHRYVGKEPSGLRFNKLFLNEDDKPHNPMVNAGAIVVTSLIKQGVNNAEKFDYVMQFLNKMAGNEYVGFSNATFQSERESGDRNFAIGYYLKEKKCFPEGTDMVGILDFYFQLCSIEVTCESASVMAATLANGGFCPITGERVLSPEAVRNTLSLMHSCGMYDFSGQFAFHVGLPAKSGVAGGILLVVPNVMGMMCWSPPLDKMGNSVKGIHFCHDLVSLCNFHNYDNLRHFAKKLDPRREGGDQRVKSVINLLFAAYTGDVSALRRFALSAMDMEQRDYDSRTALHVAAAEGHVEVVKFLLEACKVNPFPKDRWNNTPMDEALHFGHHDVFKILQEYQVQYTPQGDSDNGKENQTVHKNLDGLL
Sequence of Glucagon-like peptide 1 receptor (Homo sapiens) (P43220 whole entry, looked up): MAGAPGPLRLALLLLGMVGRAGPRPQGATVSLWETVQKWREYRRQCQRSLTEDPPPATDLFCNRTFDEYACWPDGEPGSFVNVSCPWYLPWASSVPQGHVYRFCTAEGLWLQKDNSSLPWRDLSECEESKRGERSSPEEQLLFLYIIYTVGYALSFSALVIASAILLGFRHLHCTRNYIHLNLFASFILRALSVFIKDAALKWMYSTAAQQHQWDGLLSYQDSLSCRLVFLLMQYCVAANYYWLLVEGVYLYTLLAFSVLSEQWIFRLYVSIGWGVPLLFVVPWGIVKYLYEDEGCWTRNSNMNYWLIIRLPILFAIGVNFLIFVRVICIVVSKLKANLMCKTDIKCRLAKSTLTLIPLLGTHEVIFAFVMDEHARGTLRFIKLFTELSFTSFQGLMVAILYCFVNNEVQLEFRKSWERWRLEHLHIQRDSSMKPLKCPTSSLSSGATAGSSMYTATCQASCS

Cc1cc(C(C)(C)C)c(O)c(C)c1CC1=NCCN1
active: Potency [1] 11.2 µM
inactive: Potency [2] | Potency [3] | Potency [4] | Potency [5] | Potency [6] | outcome [7]

Cn1ccc2cc3c(cc21)CCN3C(=O)Nc1cccnc1
88.1%: viability, percent of control [12]
102%: viability (% of control) [11]
inactive: Potency [1] | Potency [4] | Potency [5] | Potency [6] | outcome [7] | Potency [8] | outcome [9] | Potency [10]
active: Potency [2] 6.42 µM

NC12CC3CC(CC(C3)C1)C2
inactive: Potency [1] | Potency [2] | Potency [13] | Potency [5] | Potency [6] | outcome [7]

COc1ccccc1OCC(O)CN1CCN(CC(=O)Nc2c(C)cccc2C)CC1 (configuration not stated)
inactive: Potency [1] | Potency [2] | Potency [3] | Potency [4] | Potency [15] | Potency [13] | Potency [5] | Potency [6] | outcome [7]

O=C1N(c2ccccc2)c2ccccc2C1(Cc1ccncc1)Cc1ccncc1
inactive: Potency [1] | Potency [2] | Potency [4] | Potency [15] | Potency [13] | Potency [5] | Potency [6] | outcome [7] | Potency [14]

CC[N+](CC)(CC)CCOc1cccc(OCC[N+](CC)(CC)CC)c1OCC[N+](CC)(CC)CC
inactive: Potency [1] | Potency [2] | Potency [3] | Potency [4] | Potency [13] | Potency [6] | outcome [7] | Potency [14]

O=C(c1ccc(F)cc1)C1CCN(CCn2c(=O)[nH]c3ccccc3c2=O)CC1
inactive: Potency [2] | Potency [4] | Potency [15] | Potency [13] | Potency [5] | Potency [6] | outcome [7] | Potency [14]
active: Potency [1] 3.55 µM and 562 nM

COc1ccccc1N1CCN(CC(O)COc2cccc3ccccc23)CC1 (configuration not stated)
active: Potency [1] 3.16 µM and 794 nM
inactive: Potency [2] | Potency [5] | Potency [6] | outcome [7] | Potency [14]

Clc1ccc2nsnc2c1NC1=NCCN1
inactive: Potency [1] | Potency [2] | Potency [3] | Potency [4] | Potency [13] | Potency [5] | Potency [6] | outcome [7]

NCCc1cnc[nH]1
inactive: Potency [1] | Potency [2] | Potency [4] | Potency [15] | Potency [5] | Potency [6] | outcome [7] | Potency [14]

Nc1nc2c(ncn2COC(CO)CO)c(=O)[nH]1
inactive: Potency [1] | Potency [2] | Potency [4] | Potency [13] | Potency [5] | Potency [6] | outcome [7]

NC(=O)OCC(COC(N)=O)c1ccccc1
inactive: Potency [1] | Potency [2] | Potency [3] | Potency [4] | Potency [13] | Potency [5] | Potency [6] | outcome [7] | Potency [14]

CS(=O)(=O)Nc1ccc([N+](=O)[O-])cc1Oc1ccccc1
inactive: Potency [1] | Potency [2] | Potency [4] | Potency [6] | outcome [7]

CCOC(=O)c1ncn2c1CN(C)C(=O)c1cc(F)ccc1-2
inactive: Potency [1] | Potency [2] | Potency [4] | Potency [13] | Potency [5] | Potency [6] | outcome [7] | Potency [14]

CN1C(C(=O)Nc2ccccn2)=C(O)c2ccccc2S1(=O)=O
inactive: Potency [1] | Potency [2] | Potency [4] | Potency [13] | Potency [5] | Potency [6] | outcome [7] | Potency [14]

CC(CCc1ccc(O)cc1)NCCc1ccc(O)c(O)c1 (configuration not stated)
inactive and 3.55 µM (active): Potency [1]
active: Potency [14] 3.26 µM
inactive: Potency [2] | Potency [4] | Potency [15] | Potency [5] | outcome [7]

COc1cc2nc(N3CCN(C(=O)c4ccco4)CC3)nc(N)c2cc1OC
inactive: Potency [1] | Potency [2] | Potency [13] | Potency [5] | Potency [6] | outcome [7] | Potency [14]

CC(C)NCC(O)COc1ccc(CCOCC2CC2)cc1 (configuration not stated)
inactive: Potency [1] | Potency [2] | Potency [3] | Potency [4] | Potency [13] | Potency [5] | Potency [6] | outcome [7]

CC(C)(C)C(=O)Oc1ccc(S(=O)(=O)Nc2ccccc2C(=O)NCC(=O)O)cc1
inactive: Potency [1] | Potency [2] | Potency [4] | Potency [15]

CC1(CN2CCC(n3c(=O)[nH]c4ccccc43)CC2)OCc2ccccc2-n2cccc21 (configuration not stated)
active: Potency [1] 11.2 µM
12.7%: viability (% of control) [11]
inactive: Potency [2] | outcome [9]
6.74%: viability, percent of control [12]

COC(=O)Nc1nc2ccc(C(=O)c3cccs3)cc2[nH]1
active: Potency [15] 2.24 µM
inactive: Potency [1] | Potency [2] | Potency [4] | Potency [13] | Potency [5] | Potency [6] | outcome [7] | Potency [14]

Clc1ccccc1C(c1ccccc1)(c1ccccc1)n1ccnc1
active: Potency [1] 10 µM and 11.2 µM
inactive: Potency [2] | Potency [3] | Potency [15] | Potency [13] | Potency [5] | Potency [6] | outcome [7] | Potency [14]
